Screening results deposited in PubChem by National Center for Advancing Translational Sciences (NCATS).
Compounds with a hit are over-represented: about 3.7% of the library has one in this group of screens.
TGFb inhibitor – TGF-b pathway inhibition; Potency, µM (doses to about 46.1 µM), inactives show at the highest dose activity, negative = inhibition, hits mostly inhibitors; HepG2 CAGA-GFP TGF-b/SMAD3 reporter, GFP fluorescence, 18 h; TGF-beta stimulated, 500 pg/mL final; hit rate 1.2% among 410,000; note: % is set by controls: 0 for no effect and ±100 for the full control effect; nearly all actives have a fitted effect of over 65% in size
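HEPG2 CAGA-GFP cells (1000/well, DMEM with 1% FBS) were pre-incubated 2 h at 37 degrees C, given compound by pin tool, then stimulated with TGF-beta at 500 pg/mL final for 18 h before per-cell GFP fluorescence imaging.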
GLP1R ag – activates the human GLP-1 receptor | P43220 | HEK293 GLP-1R CRE-luciferase, luminescence, 4-6 h; cells express a hypersensitive GLP-1R form | Potency, µM (top dose mostly 45.6 µM), for the others: at the highest dose activation, actives largely listed as activators | hit rate 0.007% among 380,000; note: % of control where 0% means no effect
Target sequence (P43220 whole entry, looked up): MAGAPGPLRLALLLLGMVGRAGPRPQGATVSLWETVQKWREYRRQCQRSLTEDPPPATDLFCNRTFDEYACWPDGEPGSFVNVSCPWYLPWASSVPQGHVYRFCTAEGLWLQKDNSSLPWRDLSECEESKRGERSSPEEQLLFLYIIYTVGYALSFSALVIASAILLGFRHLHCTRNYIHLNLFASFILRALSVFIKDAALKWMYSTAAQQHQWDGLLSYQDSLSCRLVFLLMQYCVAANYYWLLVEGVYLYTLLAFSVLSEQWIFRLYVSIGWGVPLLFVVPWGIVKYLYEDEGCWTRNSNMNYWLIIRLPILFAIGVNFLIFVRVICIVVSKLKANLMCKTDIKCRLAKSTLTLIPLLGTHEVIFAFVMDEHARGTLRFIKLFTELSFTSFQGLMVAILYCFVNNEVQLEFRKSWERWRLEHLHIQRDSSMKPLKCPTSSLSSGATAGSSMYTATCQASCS
HepG2 viability – HepG2 cytotoxicity, counter-screen for TGF-b inhibitors; HepG2 CAGA-GFP viability, ATP luminescence, 18 h; Potency, µM (series often up to 46.1 µM), for inactives: at the top dose activity change, negative = cytotoxicity, usual class: cytotoxic; hit rate 0.76% among 410,000
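CellTiter-Glo luminescence gave cytotoxicity after 18 hours at 37 degrees C. The cells were HepG2 CAGA-GFP in 1% FBS DMEM, stimulated with 500 pg/mL TGF-beta after compound addition. %Activity was normalised to no-cell wells (complete cell-killing) and DMSO (no toxicity), and curves were fitted and classified.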
ATXN2 expr inh – reduces ATXN2 reporter expression in HEK-293 cells | hit rate 0.72% among 360,000 | Potency, µM (series often up to 57 µM), for the others: at the top dose activity change, negative = inhibition, actives largely listed as inhibitors | HEK-293 ATXN2-luciferase reporter, luminescence, 24 h | AID 1745845; note: % is set by controls: 0 for no effect and ±100 for the full control effect; nearly all actives have a fitted effect of over 55% in size
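qHTS (up to 57 uM final) was run with 24 h compound exposure of reporter cells at 37 °C. Each well was multiplexed: SteadyGlo luminescence measured ATXN2-luciferase expression after a fluorogenic Gly-Phe-AFC viability readout (25 uM final).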
GLP-1R inv ag – GLP-1 receptor (human) inverse agonism; HEK293 GLP-1R CRE-luciferase, luminescence, 24 h; GLP-1R form is constitutively active; hit rate 1.6% among 410,000; Potency, µM (series often up to 38.3 µM), for the others: at the top dose activity change, negative = inhibition, hits mostly inhibitors; AID 624417; note: % is set by controls: 0 for no effect and ±100 for the full control effect; nearly all actives have a fitted effect of over 55% in size
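Assay principle: reduced luminescence from a cAMP-responsive reporter in HEK293 cells co-expressing a constitutively active GLP-1R. Conditions: 24 hr compound incubation, 37 deg C, 5% CO2.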
S2 tox – viability counter-screen for ATXN expression inhibitors. S2 cells (HEK-293 line with an ATXN2-luciferase reporter) viability, CellTiter-Fluor protease fluorescence, 24 h. AID 651635. Potency, µM (top dose mostly 56.7 µM), actives largely listed as cytotoxic. hit rate 0.49% among 400,000; note: nearly all actives have a fitted effect of over 40% in size
* hit, by the source's call; i = inactive; ? = inconclusive; . = no result given; [ ] = remark or other dose. Calls come from the whole dose curve; as a rule, active = well fitted curve in the direction sought with a large enough effect; inconclusive = small, poorly fitted or top-dose-only effect, or another doubt; inactive = no such curve, though single readings can be large; an effect the other way counts as inactive or inconclusive. Potency is the fitted concentration of half-maximal effect.

SMILES | TGFb inhibitor | GLP1R ag | HepG2 viability | ATXN2 expr inh | GLP-1R inv ag | S2 tox
COc1ccccc1C(c1nnnn1CCc1ccccc1)N1CCCCCC1 (stereo not given) | ? | 3% | -9% | -16% | 11µM* | ?
Brc1ccc(-c2nnc(-c3ccccc3)c(N3CCSCC3)n2)cc1 | 7% | -27% | 8% | 26% | 8.9µM* | i
CCc1ccc2[nH]c(=O)c(CN(CCN(CC)CC)C(=O)NC3CCCCC3)cc2c1 | ? | 9% | -72% | -26% | 10µM* | ?
CC(C)n1cnc2c(N(C)c3cccc(Cl)c3)nc(N(CCO)CCO)nc21 | -2% | -1% | -7% | -8% | 29% | i
CC(C)CC(N)c1csc(Nc2ncccn2)n1 (stereo not given) | 11µM* | -6% | -23% | ? | ? | ?
Cc1ccc(C(=O)Nc2ncc3c(Cl)cccc3n2)cc1 | 3% | -33% | -60% | ? | 7.1µM* | i
OC1CCCN(Cc2ccc3ccc4cccc5ccc2c3c45)C1 (stereo not given) | 20µM* | -10% | -60% | ? | -6% | ?
COc1cccc(NC(=S)NC(C)c2ccc(OC)c(OC)c2)c1 (stereo not given) | -2% | 14% | 18% | -17% | -9% | i
CCOC(=O)C1=C(N)Oc2cc(O)ccc2C1c1cccc(Cl)c1 (stereo not given) | 20µM* | 2% | 3% | -15% | ? | i
COc1ccc(NC(=O)C2Cc3c(-c4ccc5c(c4)OCO5)ccnc3O2)cc1OC (stereo not given) | -6% | 13% | -38% | ? | -24% | 2.5µM*
Cc1c(C)n(Cc2ccccc2)c2ccc(C(=O)NCCc3ccccc3Cl)cc12 | 0% | . | -21% | . | 10µM* | .
COc1cc(=O)n2c(c1C(=O)NC(C)c1ccco1)CCN(C(=O)c1ccc(F)cc1Cl)CC2 (stereo not given) | . | . | . | . | . | i
C=C1C(=O)[C@@]23[C@H](O)C[C@@H]4C(C)(C)CC[C@H](O)[C@]4(C)[C@@H]2C[C@H](O)[C@@H]1[C@H]3O | 13µM* | -24% | -77% | -3% | ? | 18µM*
C[C@H](NC(=O)c1nc[nH]c1C(=O)N[C@H](C)c1ccccc1)C(=O)OC(C)(C)C | -15% | 2% | -3% | 6% | 12% | i
Clc1cccc(OCCCN2CCCC2)c1Cl | 1% | -7% | 0% | . | -17% | i
CC(=O)N/N=C/c1c(C)[nH]n(-c2ccccc2)c1=O | -3% | -2% | 1% | -28% | 11% | i
NC[C@H]1O[C@H](O[C@@H]2[C@@H](O)[C@@H](O[C@H]3O[C@H](CO)[C@@H](O)[C@H](N)[C@@H]3O)[C@H](N)C[C@@H]2N)[C@H](O)[C@@H](O)[C@H]1O | . | . | . | 0% | . | .
COc1cccc(CN(C)C(=O)c2cnn(-c3ncc4c(n3)-c3ccccc3CCC4)c2C)c1 | . | . | . | . | . | i
CCOC(=O)N1CCN(C(=O)c2ccccc2CCc2ccccc2)CC1 | 10% | 13% | 2% | 0% | 8.9µM* | ?
C[C@H](CO)N1C[C@H](C)[C@@H](CN(C)Cc2ccc(Cl)c(Cl)c2)Oc2c(NC(=O)Cc3ccccc3)cccc2C1=O | ? | 0% | -18% | 28µM* | ? | 14µM*
COC(=O)C1=C[C@@H](C(=O)OC)C2C3=C(C(=O)[C@@]2(C)NC(=O)c2ccccc2)[C@H](C)n2c(=O)n(-c4ccccc4)c(=O)n2[C@@H]3C1 (stereo not given in full) | -8% | . | -26% | . | . | .
COc1cc(CNc2cccc3[nH]c(C(F)(F)F)nc23)cc(OC)c1 | 13µM* | -4% | -46% | . | -12% | i
COC1=CC(=O)c2c(ccc3ncnc(N)c23)C1=O | 0.89µM* | -5% | 1.4µM* | 2.8µM* | ? | 3.5µM*
